These results are taken from PubChem BioAssay (Tox21).

“And” between values parts separate entries of the source, which are not always exact repeats. Equal entries are not always repeated. Values without a mark were called inactive. Records with an inconclusive call do not appear. The source made the active and inactive calls. The call rests on the fitted dose curve; in most records, active means well fitted curve in the direction sought with a large enough effect in the repeat runs; inconclusive means weak or mixed curves; inactive means no such curve, though single readings can be large; an effect the other way counts as inactive or inconclusive.

Assay [1] in a line: A CellTox Green Cytotoxicity Assay to monitor cytotoxicity in HEK293 cells - 32 hour (AID 1224881). Further: nearly all actives have a fitted effect of over 40% in size. Further: potency means the concentration at half of the fitted maximal effect. The method in brief: (§1)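 Cytotoxicity was tracked continuously in HEK293 cells by a DNA-binding dye excluded from viable cells. Compounds were transferred in DMSO 5 h after seeding; fluorescence was recorded at intervals up to 40 h.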
The nature of assay [2]: A CellTox Green Cytotoxicity Assay to monitor cytotoxicity in HepG2 cells - 0 hour (AID 1224882). Further: nearly all actives have a fitted effect of over 35% in size. Summed up: (§2)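 Real-time, homogeneous cytotoxicity readout: dead-cell DNA staining by CellTox Green in HepG2 monolayers, fluorescence measured at timed intervals up to 40 h of continuous compound exposure.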
Assay [3] is described as follows: A CellTox Green Cytotoxicity Assay to monitor cytotoxicity in HepG2 cells - 32 hour (AID 1224883). Further: nearly all actives have a fitted effect of over 50% in size. Further: potency means the concentration at half of the fitted maximal effect. The method in brief: as §2
The nature of assay [4]: A CellTox Green Cytotoxicity Assay to monitor cytotoxicity in HEK293 cells - 8 hour (AID 1224884). Further: nearly all actives have a fitted effect of over 35% in size. Further: potency means the concentration at half of the fitted maximal effect. The method in brief:
as §1

Assay [5] is described as follows: qHTS RealTime-Glo MT Cell Viability Assay in HepG2 cells - 16 hour (AID 1224885). Further: nearly all actives have a fitted effect of over 50% in size. Further: potency means the concentration at half of the fitted maximal effect. Summed up: (§3)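 Compound treatment began 5 h after plating HepG2 cells (600/well) with NanoLuc luciferase and prosubstrate. Plates stayed at 37 C for 40 h; luminescence was captured at six time points, 0 h through 40 h.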
Assay [6] in a line: A CellTox Green Cytotoxicity Assay to monitor cytotoxicity in HEK293 cells - 16 hour (AID 1224888). Further: nearly all actives have a fitted effect of over 35% in size. Further: potency means the concentration at half of the fitted maximal effect. Summed up: as §1
A short description of assay [7]: qHTS RealTime-Glo MT Cell Viability Assay in HepG2 cells - 0 hour (AID 1224889). Further: nearly all actives have a fitted effect of over 50% in size. The method in brief: as §3
Assay [8] can be described thus: A CellTox Green Cytotoxicity Assay to monitor cytotoxicity in HepG2 cells - 8 hour (AID 1224890). Further: nearly all actives have a fitted effect of over 45% in size. Further: potency means the concentration at half of the fitted maximal effect. The method in brief:
as §2

Assay [9] is described as follows: qHTS RealTime-Glo MT Cell Viability Assay in HEK293 cells - 8 hour (AID 1224887). Further: nearly all actives have a fitted effect of over 50% in size. Further: potency means the concentration at half of the fitted maximal effect. On activity change, negative = cytotoxicity: top concentration of the series differs between compounds. The method in brief:
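Nonlytic bioluminescent viability monitoring. HEK293 at 600 cells/well with reagent; 5 h settle; compound transfer by pintool; plates held at 37 C and read at set time points.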
For orientation: Quantitative high-throughput screening tests each substance at several concentrations.

Assay [10] in a line: qHTS RealTime-Glo MT Cell Viability Assay in HEK293 cells - 24 hour (AID 1224886). Further: nearly all actives have a fitted effect of over 50% in size. Further: potency means the concentration at half of the fitted maximal effect. On activity change, negative = cytotoxicity: top concentration of the series differs between compounds. The method in brief: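 Quantitative high-throughput screen of the Tox21 10K library in HEK293: cells and RealTime-Glo reagents plated together, compound added at 5 h, luminescence monitored through 40 h at 37 C.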
On the % scale 0 is the no-effect control and ±100 the full control effect.

Regarding `COC(=O)c1cc(Oc2ccc(Cl)cc2Cl)ccc1[N+](=O)[O-]`, the Potency entry in [1], in [2], in [3], in assay [4], in [5] and in assay [6] was “inactive” each time. Further, the Potency entry in assay [7] and in assay [8] was “inactive” throughout.

`CSSC`: the Potency result in assay [1], in assay [2], in assay [3], in assay [4], in assay [5] and in assay [9] was “inactive” throughout. Moreover, the Potency entry in [6] and in assay [7] was “inactive” throughout.

`CC(=O)[O-].CC(=O)[O-].CC(=O)[O-].[Sb+3]`: the cytotoxicity increase is 3.11% [at 2.72 µM] in [1], -22.1% [at 2.72 µM] in assay [3], -0.782% [at 2.72 µM] in assay [4] and -8.87% [at 2.72 µM] in assay [8]. For the same molecule, the cytotoxicity in assay [2] was -11% [at 2.72 µM]. The activity change, negative = cytotoxic in assay [5] is -7.09% [at 2.72 µM]. The activity change, negative = cytotoxicity was 5.82% [at 2.72 µM] in assay [10] and -4.44% [at 2.72 µM] in [9]. Besides, the activity change in assay [6] was 0.422% [at 2.72 µM, stronger effect = higher value].

Take `C[C@@H]1CC2=CC(=O)CC[C@@H]2[C@H]2CC[C@@]3(C)[C@@H](CC[C@]3(C)O)[C@@H]21`: the Potency entry in [1], in assay [2], in [3], in assay [4], in [5] and in [9] was “inactive” throughout. Moreover, the Potency entry in [6], in assay [7] and in assay [8] was “inactive” each time.

On to `CCCCC(CC)COC(=O)OOC(C)(C)C` (stereo not given), for which the Potency entry in assay [1], in assay [2], in assay [3], in assay [4], in assay [5] and in assay [10] was “inactive” in each case. Also, the Potency result in assay [6] and in [7] was “inactive” throughout.

As for `CCN(CC)CCN1C(=O)CN=C(c2ccccc2F)c2cc(Cl)ccc21`, the Potency result in assay [1], in assay [2], in [3], in assay [4], in assay [5] and in [10] was “inactive” each time. Also, the Potency result in [9], in assay [6] and in assay [8] was “inactive” each time.

Regarding `Cc1ccc2cc3c(ccc4ccccc43)c3c2c1CC3`, the Potency result in assay [1], in assay [2], in assay [4], in [5], in [10] and in assay [9] was “inactive” throughout. Further, the Potency entry in assay [7] and in [8] was “inactive” throughout. Besides, the Potency in [3] is 6.93 µM (active).

Regarding `Oc1cccc(Cl)c1Cl`, the Potency entry in [1], in [2], in [3], in [4], in assay [5] and in assay [9] was “inactive” in each case. The Potency entry in assay [6], in [7] and in assay [8] was “inactive” in each case.

As for `CC(Cc1ccc2c(c1)OCO2)NO` (stereo not given), the Potency result in assay [1], in assay [2], in assay [4], in [5], in [10] and in assay [9] was “inactive” each time. The Potency result in assay [6] and in [7] was “inactive” in each case.

As to `CN1CCc2cc3c(cc2C1O)OCO3` (stereo not given), the Potency entry in [1], in assay [2], in [4], in assay [5], in assay [10] and in [9] was “inactive” in each case. Besides, the Potency result in assay [6], in assay [7] and in [8] was “inactive” throughout.

As for `Brc1cccc(-c2ccccc2)c1`, in [1], the Potency is 49.3 µM (active). For the same molecule, the Potency entry in assay [2], in [3], in assay [5], in assay [10], in assay [9] and in assay [7] was “inactive” each time. The Potency result in assay [8] is “inactive”.

Turning to `C=C(C)C(=O)[O][Sn]([CH2]CCC)([CH2]CCC)[CH2]CCC`, the Potency in [1] was 0.49 µM (active); in assay [4], 11 µM (active); in assay [5] it was 0.436 µM (active); in assay [10], 0.309 µM (active); in [9], 0.776 µM (active); in [6] it was 8.71 µM (active). Besides, the Potency in assay [8] was 0.871 µM (active). Further, the Potency result in [2] and in assay [7] was “inactive” in each case.

For `C#CC1(O)CCCCC1`, the Potency result in assay [1], in [2], in [4], in assay [5], in assay [10] and in [9] was “inactive” each time. Further, the Potency result in assay [6] and in assay [8] was “inactive” in each case.

Regarding `c1ccc2nc(N3CCNCC3)ccc2c1`, the Potency result in assay [1], in assay [2], in assay [4], in [5], in assay [10] and in [9] was “inactive” throughout. In addition, the Potency result in [6], in assay [7] and in assay [8] was “inactive” each time.

Turning to `Nc1ccc(Cl)cc1C(=O)c1ccccc1F`, the Potency result in assay [1], in assay [2], in assay [4], in assay [5], in [10] and in [9] was “inactive” in each case. For the same molecule, the Potency entry in assay [6], in assay [7] and in [8] was “inactive” in each case.

For `Oc1ccc(Cl)c(Cl)c1`, the Potency result in assay [1], in assay [2], in assay [4], in [5], in [10] and in assay [9] was “inactive” throughout. For the same molecule, the Potency result in assay [6], in assay [7] and in assay [8] was “inactive” throughout.

As for `CCCCC(CC)COC(=O)c1ccccc1C(=O)OCC(CC)CCCC` (stereo not given), the Potency entry in assay [1], in assay [2], in assay [3], in [5], in [10] and in assay [9] was “inactive” throughout. Besides, the Potency entry in [6], in [7] and in assay [8] was “inactive” each time.

Regarding `Cc1nn(-c2cc(NS(C)(=O)=O)c(Cl)cc2Cl)c(=O)n1C(F)F`, the Potency result in assay [1], in [2], in assay [4], in assay [5], in assay [10] and in assay [9] was “inactive” each time. Also, the Potency entry in assay [6] and in assay [7] was “inactive” throughout.

Consider `[O]=[Cr](=[O])([OH])[O][Cr](=[O])(=[O])[OH]`, for which the Potency result in [1], in assay [2], in [4] and in [6] was “inactive” each time. Further, the Potency in assay [3] was 12.4 µM (active); in [10], 12.4 µM (active) and 6.9 µM (active).

`CNC(=O)O/N=C(\C)C(C)S(C)(=O)=O` (stereo not given): the Potency result in assay [1], in assay [2], in assay [4], in assay [5], in [10] and in [9] was “inactive” in each case. The Potency entry in [6], in assay [7] and in assay [8] was “inactive” in each case.

With `CCN(CC)Cc1nccn1-c1ccc([N+](=O)[O-])cc1C(=O)c1ccccc1Cl`, the Potency result in [1], in [2], in assay [4], in [5], in assay [10] and in [9] was “inactive” throughout. For the same molecule, the Potency entry in assay [6], in [7] and in assay [8] was “inactive” throughout.

On to `O=NN(CCO)CCO`, for which the Potency result in assay [1], in assay [2], in [4], in assay [5], in assay [10] and in assay [9] was “inactive” throughout. Besides, the Potency entry in assay [6], in assay [7] and in [8] was “inactive” each time.

In the case of `Clc1ccc(C(Cl)(Cl)Cl)cc1Cl`, the Potency in assay [1] is 33.9 µM (active); in assay [3], 47.9 µM (active); in assay [4], 42.7 µM (active); in assay [10], 33.9 µM (active); in [9], 30.2 µM (active); in assay [6], 38.1 µM (active). Further, the Potency in [8] was 47.9 µM (active). In addition, the Potency entry in assay [2] and in [7] was “inactive” throughout.

For `CNC(=O)CSP(=O)(OC)OC`, the Potency entry in [1], in assay [2], in assay [4], in [5], in assay [10] and in assay [9] was “inactive” each time. For the same molecule, the Potency result in assay [6], in [7] and in assay [8] was “inactive” throughout.

For the molecule `CCCCCCCc1ccc(O)cc1`, the Potency in assay [1] is 43.6 µM (active); in assay [3], 21.9 µM (active); in [10], 12.3 µM (active); in assay [9], 6.17 µM (active); in assay [6] it was 43.6 µM (active); in assay [8], 24.5 µM (active). Also, the Potency entry in [2], in assay [5] and in assay [7] was “inactive” in each case.
